Data published in PubChem BioAssay AID624300 (Southern Research Specialized Biocontainment Screening …, 2012).
Hit rate of the full screen: of about 2,400 compounds, about 360 (15%) were called active.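 Rule for the calls: active = viability falls under 70% at one or more tested concentrations, taken as toxicity; inactive = viability stays over 70% at every dose.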 The list is a sample of the results. Potency and affinity values are given separately.

Test: HeLa cell cytotoxicity, dose response, cytotoxicity control for MgcRacGAP inhibitor project (AID 624300);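 note: 100% = median of untreated control wells on the same plate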
Settings: CellTiter-Glo luminescence, 24 h; series mostly up to 100 µM; viability: at the top concentration

Structure (SMILES) | viability
Cc1ncc(CO)c(/C=N/Nc2ccc(C(F)(F)F)cn2)c1O | 96.6% (inactive)
CCOc1cc(/C=N/NC(=O)CCCC(=O)NC2CCCCC2)ccc1O | 103% (inactive)
COc1cc(/C=C/C(=O)OCC(=O)N2CCN(S(=O)(=O)c3ccc(C)cc3C)CC2)ccc1O | 87.1% (inactive)
CCOc1cc(/C=C2\CN(CC)C/C(=C\c3ccc(O)c(OCC)c3)C2=O)ccc1O | 83.4% (inactive)
CCN(CC)CCC(=O)N1C/C(=C/c2ccccc2)C(=O)/C(=C\c2ccccc2)C1 | 87.1% (inactive)
CC(C)c1ccc(CNc2ccc(N3CCOCC3)cc2)cc1 | 91.4% (inactive)
CC1CCN(S(=O)(=O)c2ccc3c(c2)C(Cl)(Cl)C(=O)N3)CC1 | 94% (inactive)
CCOc1cc(/C=C2\CN(C)C/C(=C\c3ccc(O)c(OCC)c3)C2=O)ccc1O | 99% (inactive)
CCOc1cc(CNc2ccc3[nH]c(=O)[nH]c3c2)ccc1OCC(=O)NC(C)(C)C | 103% (inactive)
O=C1CSC(=Nc2ccc(O)cc2)N1 | 119% (inactive)
CCN(CC)S(=O)(=O)c1cccc(-c2n[nH]c(=S)n2/N=C/c2ccc(C(=O)OC)cc2)c1 | 90.5% (inactive)
c1cc2c(cc1NC1CCCCCC1)OCO2 | 109% (inactive)
CC(=O)N1CCC(=NNC(=O)c2cc3ccccc3cc2O)CC1 | 102% (inactive)
C/C(=N\Nc1ccc([N+](=O)[O-])cc1)c1ccc(N)cc1 | 93.4% (inactive)
COc1cccc(NC2=C(C#N)C(=O)NC(c3cccc(OC)c3O)S2)c1 (centres undefined) | 99.7% (inactive)
COc1ccc(NCc2cc(=O)[nH]c3ccccc23)cc1 | 98.2% (inactive)
Cn1c(=O)c2ccccc2n2c(=S)[nH]nc12 | 87.6% (inactive)
CC(OC(=O)CCN=C1NS(=O)(=O)c2ccccc21)C(=O)Nc1ccc(N(C)C)cc1 (centres undefined) | 106% (inactive)
COc1cc2c(cc1NC(=S)Nc1cccc3ccccc13)oc1ccccc12 | 95.5% (inactive)
CCNC(=S)Nc1cc2oc3ccccc3c2cc1OC | 87.5% (inactive)
CC(=O)Nc1ccc(N=Nc2ccc(O)cc2)cc1 | 111% (inactive)
CCN(C=NC1=NN(c2cccc(C(F)(F)F)c2)CC1)CC | 94.5% (inactive)
Cc1ccc(-n2sc3ccccc3c2=O)cc1 | 82.2% (inactive)
COc1ccc(N2CCN(c3ncccn3)CC2)cc1 | 103% (inactive)
O=C(Cn1sc2ccccc2c1=O)Nc1ccccc1 | 94.5% (inactive)

Structure (SMILES) | viability
O=C(Cn1sc2ccccc2c1=O)Nc1ccc(F)cc1 | 91.6% (inactive)
S=C(NCc1ccco1)NCc1ccco1 | 108% (inactive)
COc1cc(CN2CCC(C(=O)N3CCCC(C)C3)CC2)cc(Br)c1O (centres undefined) | 97% (inactive)
O=C(NC(=S)Nc1ccc(O)cc1)C1CCCC1 | 103% (inactive)
COc1cc(/C=N/N=C2/SCC(=O)N2c2ccc(O)cc2)ccc1O | 115% (inactive)
CN(C)c1ccc(NC(=O)CCN2C(=O)c3cccc([N+](=O)[O-])c3C2=O)cc1 | 102% (inactive)
COc1cccc(Nc2ccc(N3CCCCC3)cc2)c1OC | 86.7% (inactive)
C=CCNC(=S)N1CCN(Cc2ccc3c(c2)OCO3)CC1 | 98.5% (inactive)
CCOc1ccc(C2NC(=O)C(C#N)=C(S)N2c2ccc(C)cc2)cc1OC (centres undefined) | 98.6% (inactive)
COc1ccc(NC(=O)Nc2ccc(N(C)C)cc2)cc1 | 99.5% (inactive)
CN(CCCCCCN(C)Cc1ccccc1O)Cc1ccccc1O | 98.8% (inactive)
CCCc1c(C)[nH]c2ccc(C(=O)O)cc2c1=S | 107% (inactive)
Nc1nc(Sc2ccc([N+](=O)[O-])c3nonc23)c2[nH]cnc2n1 | 48.2% (inactive)
CCOC(=O)c1c(/N=C/C2=C(O)CCCC2=O)sc(C)c1C | 98.8% (inactive)
O=C(O)c1cccc(-n2sc3ccccc3c2=O)c1 | 88% (inactive)
Clc1ccccc1-c1nc(/C=N/N2CCOCC2)c2ccccn12 | 97.4% (inactive)
O=C(CN1CCc2ccccc2C1)Nc1ccccc1C(F)(F)F | 97.3% (inactive)
O=C(N/N=C/c1ccc(O)cc1)c1csc2c1CCCC2 | 97.4% (inactive)
Oc1ccc(-c2nccs2)cc1 | 92.6% (inactive)
CCN=c1scc(C)n1/N=C/c1cc(Br)c(O)c(OC)c1 | 90.2% (inactive)
Cc1cc(=O)[nH]c2c(N=Nc3ccc(O)cc3)c(N)nn12 | 99.6% (inactive)
CC1(C)CC(=O)C2=C(C1)Nc1ccccc1S2 | 106% (inactive)
COc1cccc(/C=N/n2c(-c3n[nH]c4c3CCC4)n[nH]c2=S)c1O | 88.5% (inactive)
O=C1CCC(C2CCc3cc(O)ccc3C2)C1 (centres undefined) | 89% (inactive)
CCOc1ccccc1CN1CCC(N2CCOCC2)CC1 | 91.6% (inactive)

Structure (SMILES) | viability
CC(C)CC(=O)N1CCN(Cc2cccc([N+](=O)[O-])c2)CC1 | 85.5% (inactive)
CCOc1cc(/C=N/NC(=O)CCc2n[nH]c(=O)[nH]c2=O)ccc1O | 106% (inactive)
S=c1[nH]nc(-c2cccnc2)n1/N=C/c1cccs1 | 102% (inactive)
Oc1ccc(-c2csc(-c3cccnc3)n2)cc1O | 95.4% (inactive)
COc1ccc(-c2cn[nH]c2-c2ccc(O)cc2O)cc1OC | 91.1% (inactive)
COc1cc2cc(-c3ccc(O)cc3O)nc(C)c2cc1OC | 82.8% (inactive)
COc1ccc(C2NC(=O)C(C#N)=C(S)N2c2ccc(C)cc2)cc1OC (centres undefined) | 104% (inactive)
N#CC1(Nc2ccc(-c3ccc(NC4(C#N)CCCC4)cc3)cc2)CCCC1 | 110% (inactive)
Nc1ccc(N2CCCCC2)c(Cl)c1 | 98% (inactive)
Cc1cccc(NC2=C(C#N)C(=O)NC3(CCCC3)S2)c1 | 98.8% (inactive)
CCOc1cc(/C=C2/N=C(C)C(C(=O)OC)=C2O)ccc1O | 100% (inactive)
COC(=O)C1=C(C)N(CC2CCCO2)C(=O)/C1=C\c1ccc(O)cc1 (centres undefined) | 102% (inactive)
COc1cc(-c2nc3cnccn3c2Nc2c(C)cccc2C)ccc1O | 97.4% (inactive)
COc1cc(-c2nc3ccccn3c2/N=C/c2cc(OC)c(O)cc2Cl)ccc1O | 89.2% (inactive)
Cc1ccccc1CN(C)CCc1ccccn1 | 99.2% (inactive)
Cc1nc(S/C(=C\c2ccc(-c3ccc(C(=O)O)c(Cl)c3)o2)C(=O)O)n[nH]1 | 105% (inactive)
Cc1ccc(S(=O)(=O)/N=S(/c2ccccc2)C(C)C)cc1 (centres undefined) | 88% (inactive)
O=C1c2ccccc2C(=O)C1c1ccc(O)cc1 | 97.7% (inactive)
Oc1ccc(N=Nc2ccccc2)cc1 | 98% (inactive)
Cc1ccc(S(=O)(=O)Nc2ccc(N(C)C)cc2)cc1 | 92.1% (inactive)
COc1cc2c(cc1OC)C(c1cc(Br)c(OC)c(OC)c1)CC(=O)N2 (centres undefined) | 99% (inactive)
CN(C)c1ccc(NC(=O)c2cccc(N3C(=O)C4C5C=CC(C5)C4C3=O)c2)cc1 (centres undefined) | 105% (inactive)
CC(C(=O)NC(=O)NC1CCCCC1)N1CCN(c2ccc(O)cc2)CC1 (centres undefined) | 101% (inactive)
COc1ccc(N[C@@H]2CCN3C(=O)c4ccccc4[C@@H]3C[C@H]2O)cc1 | 105% (inactive)
